Reference: PubChem BioAssay
Calls of active or inactive are those of the source.

Key:
[1] = small molecules captured by biotinylated probe aFSTL3 – biochemical, small-molecule microarray, fluorescence 635/667, stem cell growth factor project, primary screen (AID 1064); conditions: higher = more signal;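 further: measures binding of the biotinylated anti-FSTL3 antibody to printed compounds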
[2] = binders from COS7 lysate, DM2A8 probe, primary screen, torsin A project, cell lysate, small-molecule microarray, fluorescence 635/667 (AID 1065); conditions: higher = more signal, COS7 lysate expressing mutant human TOR1A
[3] = small molecules captured by biotinylated probe aFGF2 – biochemical, small-molecule microarray, fluorescence 635/667, stem cell growth factor project, primary screen (AID 1067); conditions: higher = more signal;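 further: measures binding of biotinylated aFGF2 protein to printed compounds on slides; z-score merges feature fluorescence and signal-to-noise across triplicate slides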
[4] = small molecules captured by biotinylated probe aFGF10 – biochemical, small-molecule microarray, fluorescence 635/667, stem cell growth factor project, primary screen (AID 1071); conditions: higher = more signal;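 further: score merges 667 nm spot intensity and signal to noise from triplicate slides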
[5] = target: Neurogenic locus notch homolog protein 2 (Homo sapiens) (UniProt Q04721); assay: small molecules binding Notch2 protein – biochemical, small-molecule microarray, 635 nm fluorescence, stem cell growth factors, primary screen (AID 1073); conditions: higher = more signal
[6] = target: Pro-neuregulin-1, membrane-bound isoform (Homo sapiens) (UniProt Q02297); assay: small molecules binding neuregulin-1 protein – biochemical, small-molecule microarray, fluorescence 635/667, psychiatric disease protein project, primary screen (AID 1075); conditions: NRG1 binding, 635 nm fluorescence, higher = more signal;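 further: score combines 667 nm spot fluorescence with signal to noise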
[7] = tested on: Neuregulin-1 EGF-like domain; assay: small molecules binding NRG1 EGF domain – biochemical, small-molecule microarray, 635 nm fluorescence, primary screen (AID 1081); conditions: higher = more signal;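 further: binding of the protein to compounds printed on small-molecule microarray slides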
[8] = FRG1 expression reporter modulators in myotubes – cell-based, C2C12 myotubes, firefly/Renilla luciferase, luminescence, FRG1 inhibition for FSHD, primary screen (AID 1084); conditions: FRG1 promoter luciferase, higher = more signal, called active from +8 up or from −8 down
[9] = small molecules captured by biotinylated probe aFST – biochemical, small-molecule microarray, fluorescence 635/667, stem cell growth factor project, primary screen (AID 1086); conditions: higher = more signal;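 further: score merges 667 nm fluorescence with signal-to-noise of each printed compound spot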
[10] = binders of probe aHhip on microarray, primary screen, stem cell growth factor project, biochemical, small-molecule microarray, fluorescence 635/667 (AID 1087); conditions: higher = more signal;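 further: score merges spot fluorescence at 667nm with spot signal to noise ratio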
[11] = tested on: PRMT1 (protein arginine N-methyltransferase 1); assay: small molecules binding arginine methyltransferase PRMT1 – biochemical, small-molecule microarray, 635 nm fluorescence, primary screen (AID 1088); conditions: higher = more signal;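 further: binding of Prmt1 protein to compounds spotted on small-molecule microarray slides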
[12] = growth effects on S. cerevisiae YJM789 – YJM789 clinical isolate, OD600, 24 h, basal, primary screen (AID 1089); conditions: higher = more signal, called active from +8 up or from −8 down;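 further: growth of clinical yeast isolate S. cerevisiae YJM 789 seeded 1000 cells per well; test concentration not given here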
[13] = S. pombe growth modifiers, basal conditions – strain 972, OD600, 24 h, no modulator, primary screen (AID 1090);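 further: basal condition with compound alone and no growth modifier present; test concentration not given here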; conditions: S. pombe 972 growth, higher = more signal, called active from +8 up or from −8 down
[14] = budding yeast growth modifiers under rapamycin – strain BY4716, OD600, 96 h, primary screen (AID 1091); further: test concentration not given here; conditions: S. cerevisiae BY4716 + rapamycin, higher = more signal, called active from +8 up or from −8 down
[15] = target: Torsin-1A-interacting protein 2 (Homo sapiens) (UniProt Q8NFQ8); assay: small molecules binding lysate-expressed LULL1 – cell lysate, human LULL1 lysate, 635/667 nm fluorescence, primary screen (AID 1092); conditions: small-molecule microarray, hLULL1 lysate binding, 635 nm fluorescence; higher = more signal;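 further: probe is lysate of COS7 cells overexpressing human LULL1; score merges per-feature 667 nm fluorescence with signal-to-noise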
[16] = optical density change of DRC41 E. coli – strain DRC41, OD650, 24 h, E. coli filamentation project, primary screen (AID 1093);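 further: MC1000 strain lacking acrAB efflux and sulA so SOS filamentation is blocked; test concentration not given here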; conditions: E. coli DRC41 growth, higher = more signal, called active from +8 up or from −8 down
[17] = probe aLefty2 binding to arrayed compounds – biochemical, biotinylated probe, 635/667 nm fluorescence, primary screen (AID 1094); conditions: small-molecule microarray, higher = more signal;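 further: score merges spot fluorescence near 667 nm with spot signal-to-noise ratio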
[18] = tested on: Noggin (protein binding on small-molecule microarray); assay: small molecules binding Noggin protein – biochemical, 635/667 nm fluorescence, primary screen (AID 1095); conditions: 635 nm fluorescence, higher = more signal;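 further: score merges 667 nm feature fluorescence with signal to noise over triplicate slides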
[19] = target: Neurogenic locus notch homolog protein 3 (Homo sapiens) (UniProt Q9UM47); assay: small molecules binding NOTCH3 protein – biochemical, 635/667 nm fluorescence, primary screen (AID 1096); conditions: small-molecule microarray, 635 nm fluorescence, higher = more signal
[20] = probe aEGFR binding to arrayed compounds – biochemical, biotinylated probe, 635/667 nm fluorescence, primary screen (AID 1097); conditions: small-molecule microarray, higher = more signal;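 further: probe is a biotinylated anti-EGFR antibody binding compounds printed on slides; score combines fluorescence near 667 nm and signal to noise of each spot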

Chain of Neurogenic locus notch homolog protein 3 (Homo sapiens) (Q9UM47 whole entry, looked up): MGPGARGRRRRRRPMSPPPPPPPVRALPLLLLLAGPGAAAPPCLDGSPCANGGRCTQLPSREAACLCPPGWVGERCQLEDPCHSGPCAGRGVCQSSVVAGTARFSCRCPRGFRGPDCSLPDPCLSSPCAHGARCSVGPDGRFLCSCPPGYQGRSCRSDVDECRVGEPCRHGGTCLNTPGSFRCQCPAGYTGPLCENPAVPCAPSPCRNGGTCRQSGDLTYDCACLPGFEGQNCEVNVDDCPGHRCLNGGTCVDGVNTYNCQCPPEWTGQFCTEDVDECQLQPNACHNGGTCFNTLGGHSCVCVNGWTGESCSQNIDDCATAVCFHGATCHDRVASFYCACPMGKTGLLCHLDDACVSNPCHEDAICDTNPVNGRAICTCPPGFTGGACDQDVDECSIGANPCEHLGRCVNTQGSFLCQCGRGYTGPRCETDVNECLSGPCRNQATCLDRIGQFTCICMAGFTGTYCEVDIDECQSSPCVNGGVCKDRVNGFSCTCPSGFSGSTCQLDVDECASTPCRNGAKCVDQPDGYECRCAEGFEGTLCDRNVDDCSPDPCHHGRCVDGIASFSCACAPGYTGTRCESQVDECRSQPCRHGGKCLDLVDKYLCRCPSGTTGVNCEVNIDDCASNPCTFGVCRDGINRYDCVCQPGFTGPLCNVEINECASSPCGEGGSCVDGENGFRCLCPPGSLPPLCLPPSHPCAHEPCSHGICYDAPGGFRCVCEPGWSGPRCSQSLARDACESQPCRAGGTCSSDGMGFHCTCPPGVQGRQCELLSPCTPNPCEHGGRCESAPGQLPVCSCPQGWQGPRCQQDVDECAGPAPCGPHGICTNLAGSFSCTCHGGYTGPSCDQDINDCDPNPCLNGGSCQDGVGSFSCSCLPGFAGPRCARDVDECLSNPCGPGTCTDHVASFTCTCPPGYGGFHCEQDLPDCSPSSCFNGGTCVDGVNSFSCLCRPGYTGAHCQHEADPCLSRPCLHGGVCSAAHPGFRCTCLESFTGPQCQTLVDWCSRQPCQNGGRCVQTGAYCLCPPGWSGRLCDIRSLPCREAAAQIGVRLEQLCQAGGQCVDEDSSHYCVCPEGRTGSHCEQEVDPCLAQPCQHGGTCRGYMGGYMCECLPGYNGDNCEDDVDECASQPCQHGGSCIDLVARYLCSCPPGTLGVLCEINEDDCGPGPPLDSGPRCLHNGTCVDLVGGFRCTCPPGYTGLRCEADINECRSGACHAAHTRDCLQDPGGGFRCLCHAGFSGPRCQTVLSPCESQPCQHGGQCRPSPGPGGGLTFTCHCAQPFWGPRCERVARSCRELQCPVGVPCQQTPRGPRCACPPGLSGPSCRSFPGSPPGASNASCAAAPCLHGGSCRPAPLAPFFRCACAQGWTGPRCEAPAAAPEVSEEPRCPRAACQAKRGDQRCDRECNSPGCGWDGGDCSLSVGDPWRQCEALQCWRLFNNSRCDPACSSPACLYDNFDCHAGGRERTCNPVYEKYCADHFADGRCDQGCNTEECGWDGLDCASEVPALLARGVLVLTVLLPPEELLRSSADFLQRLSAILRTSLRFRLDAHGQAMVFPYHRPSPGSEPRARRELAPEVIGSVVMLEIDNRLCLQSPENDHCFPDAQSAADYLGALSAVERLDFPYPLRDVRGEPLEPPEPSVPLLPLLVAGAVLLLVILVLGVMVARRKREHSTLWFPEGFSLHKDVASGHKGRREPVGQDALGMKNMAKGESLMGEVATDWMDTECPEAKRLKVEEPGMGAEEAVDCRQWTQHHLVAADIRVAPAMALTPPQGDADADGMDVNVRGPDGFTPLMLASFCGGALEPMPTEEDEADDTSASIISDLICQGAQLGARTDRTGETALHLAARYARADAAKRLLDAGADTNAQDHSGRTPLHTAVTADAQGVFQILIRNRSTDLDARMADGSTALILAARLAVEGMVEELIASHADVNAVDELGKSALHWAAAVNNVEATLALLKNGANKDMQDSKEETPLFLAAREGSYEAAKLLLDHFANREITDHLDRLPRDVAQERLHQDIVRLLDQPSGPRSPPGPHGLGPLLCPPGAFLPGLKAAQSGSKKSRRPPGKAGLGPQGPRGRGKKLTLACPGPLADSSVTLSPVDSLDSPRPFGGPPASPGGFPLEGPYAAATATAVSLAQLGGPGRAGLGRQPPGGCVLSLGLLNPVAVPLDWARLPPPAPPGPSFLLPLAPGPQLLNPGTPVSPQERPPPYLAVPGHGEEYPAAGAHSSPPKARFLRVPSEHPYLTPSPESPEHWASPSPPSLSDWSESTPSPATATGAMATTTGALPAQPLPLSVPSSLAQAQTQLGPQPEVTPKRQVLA
Chain of Torsin-1A-interacting protein 2 (Homo sapiens) (Q8NFQ8 whole entry, looked up): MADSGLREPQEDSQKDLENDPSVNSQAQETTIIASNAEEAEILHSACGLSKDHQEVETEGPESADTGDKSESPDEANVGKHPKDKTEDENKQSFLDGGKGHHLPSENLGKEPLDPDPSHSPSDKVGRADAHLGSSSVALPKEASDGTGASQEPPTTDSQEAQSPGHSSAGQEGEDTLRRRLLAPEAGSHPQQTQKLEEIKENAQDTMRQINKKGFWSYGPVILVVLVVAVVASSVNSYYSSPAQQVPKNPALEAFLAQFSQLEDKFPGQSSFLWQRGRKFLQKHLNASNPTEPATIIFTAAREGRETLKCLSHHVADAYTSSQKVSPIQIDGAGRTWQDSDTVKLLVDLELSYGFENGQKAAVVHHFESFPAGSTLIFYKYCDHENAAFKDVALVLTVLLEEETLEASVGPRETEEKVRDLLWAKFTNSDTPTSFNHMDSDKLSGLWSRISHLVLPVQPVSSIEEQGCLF
Chain of Pro-neuregulin-1, membrane-bound isoform (Homo sapiens) (Q02297 whole entry, looked up, the tested form may be a part, canonical isoform): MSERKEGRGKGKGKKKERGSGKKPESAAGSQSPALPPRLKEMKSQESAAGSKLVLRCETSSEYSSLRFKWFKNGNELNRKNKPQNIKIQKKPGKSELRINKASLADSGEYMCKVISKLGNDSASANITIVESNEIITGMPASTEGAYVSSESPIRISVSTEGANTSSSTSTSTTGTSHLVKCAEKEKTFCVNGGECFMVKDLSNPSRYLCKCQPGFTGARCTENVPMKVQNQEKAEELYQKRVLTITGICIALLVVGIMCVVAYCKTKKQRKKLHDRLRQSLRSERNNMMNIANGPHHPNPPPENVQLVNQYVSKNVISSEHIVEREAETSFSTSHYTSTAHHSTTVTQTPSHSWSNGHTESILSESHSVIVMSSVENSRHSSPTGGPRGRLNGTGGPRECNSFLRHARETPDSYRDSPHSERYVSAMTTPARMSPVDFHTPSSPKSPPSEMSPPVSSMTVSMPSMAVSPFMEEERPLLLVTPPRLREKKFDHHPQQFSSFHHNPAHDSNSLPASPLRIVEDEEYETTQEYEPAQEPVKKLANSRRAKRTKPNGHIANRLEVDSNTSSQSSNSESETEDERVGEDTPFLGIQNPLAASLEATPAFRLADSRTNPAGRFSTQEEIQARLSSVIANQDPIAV

SMILES	composite z-score [1]	composite z-score [2]	composite z-score [3]	composite z-score [4]	composite z-score [5]	composite z-score [6]	composite z-score [7]	z-score [8]	composite z-score [9]	composite z-score [10]	composite z-score [11]	z-score [12]	z-score [13]	z-score [14]	composite z-score [15]	z-score [16]	composite z-score [17]	composite z-score [18]	composite z-score [19]	composite z-score [20]
C[C@]1(C(=O)NC2CC2)c2ccccc2C(=O)N(Cc2ccccc2)[C@H]1c1ccc(CO)cc1	0.942	-0.729	-0.116	-0.796	-0.956	-0.145	0.659	-1.69 (inactive)	-0.346	-0.511	-1.09	-0.653 (inactive)	-1.75 (inactive)	-0.785 (inactive)	-0.488	1.84 (inactive)	-0.0873	-0.918	-1.59	-0.278
COC(=O)[C@@]1(Cc2ccc(OC)cc2)[C@H]2c3cc(C(=O)N4CCCC4)n(Cc4cccc5ccccc45)c3C[C@H]2CN1C(=O)c1ccccc1	0.176	-0.214	0.401	0.672	1.8	1.42	0.831	-0.404 (inactive)	0.849	-0.115	-0.88	0.221 (inactive)	1.82 (inactive)	2.29 (inactive)	3.02	0.0929 (inactive)	0.0082	0.15	0.981	0.087
COc1ccc(CCNC(=O)[C@@]2(Sc3ccc(C)cc3)CC(=O)N(C3Cc4ccccc4C3)[C@@H]2c2ccc(CO)cc2)cc1	0.183	0.737	0.153	-0.0334	1.43	0.591	1.29	-3.33 (inactive)	0.384	0.866	1.54	0.593 (inactive)	-0.468 (inactive)	0.707 (inactive)	1.88	-1.79 (inactive)	0.0511	2.07	1.02	0.0707
C[C@H]1NC(=O)[C@@]23C(=O)N[C@@H](Cc4ccccc4)C2[C@H](C)[C@@]2(C)O[C@H]2C3/C=C/C/C=C\CNC(=O)[C@H](Cc2ccccc2)NC1=O (stereo not given in full)	-0.536	0.0198	-0.206	0.533	-0.158	1.4	1.11	1.8 (inactive)	-0.107	-0.137	0.44	0.907 (inactive)	-0.236 (inactive)	0.952 (inactive)	0.834	-0.225 (inactive)	-0.213	1.22	0.967	-0.096
O=C1OCCC=C[C@H]2OC34C=CCN(Cn5nnc6ccccc65)C(=O)[C@H]3N(CCCCCCO)C(=O)[C@@H]4C12 (stereo not given in full)	0.603	0.134	-0.129	-0.612	-1.29	-0.207	1.11	-0.229 (inactive)	-0.564	-0.134	-0.0465	0.298 (inactive)	0.577 (inactive)	0.194 (inactive)	0.529	-0.369 (inactive)	-0.0741	-1.09	-0.36	-0.354
COc1ccc(CCN2C(=O)[C@@]3(Cc4ccccc42)c2ccccc2C(=O)N(Cc2ccccc2OC)[C@H]3c2ccc(CO)cc2)cc1	0.502	-0.277	0.0252	-0.0162	-0.779	-0.634	-0.322	-1.01 (inactive)	-0.275	0.21	0.177	-0.585 (inactive)	-1.23 (inactive)	-1.42 (inactive)	1.66	0.237 (inactive)	0.0877	-1.36	-0.642	-0.204
O=C1C=C(c2ccccc2)C(=O)c2ccc([C@H]3Oc4ccccc4S(=O)(=O)N4CCC[C@@H]34)cc21	-0.292	-0.303	-0.116	-0.0019	-0.405	-0.775	-0.87	2.5 (inactive)	-0.024	0.0659	-0.208	-0.818 (inactive)	-14.9 (active)	0.696 (inactive)	-1.27	1.66 (inactive)	-0.18	-0.144	-0.272	-0.119
COC(=O)CCCCCCC(=O)Nc1ccc(NC(=O)CCCC[P+](c2ccccc2)(c2ccccc2)c2ccccc2)cc1	-0.493	0.725	-0.0639	0.695	0.336	-0.31	0.166	0.789 (inactive)	0.352	-0.0296	-0.148	-1.65 (inactive)	-7.18 (inactive)	-0.786 (inactive)	-0.891	-18.9 (active)	-0.232	1.23	0.973	0.0042
COC(=O)C(CC#Cc1ccc2c(c1)[C@]1(C(=O)N2)[C@H](c2ccccc2OCCO)N2[C@H](c3ccccc3)[C@H](c3ccccc3)OC(=O)[C@H]2[C@@H]1C(=O)NC[C@H](O)c1ccccc1)C(=O)OC	-0.881	0.711	-0.0307	0.767	0.982	1.36	1.25	-1.42 (inactive)	-0.158	-0.4	1.54	2.51 (inactive)	1.32 (inactive)	4.78 (inactive)	3.25	0.282 (inactive)	-0.324	1.1	1.04	-0.147
C=C(C)C1CCC(C(O)C2C=CC3C(=O)N(C)C(=O)C3N2N2CCCCC2)CC1 (stereo not given)	0.207	-0.222	0.118	0.82	1.62	1.45	1.24	1.17 (inactive)	1.23	0.134	1.53	1.26 (inactive)	0.642 (inactive)	2.25 (inactive)	3.04	-0.867 (inactive)	0.398	0.758	1.04	0.368
